Bioassay records as filed in PubChem.
AmpC nodet inh: AmpC beta-lactamase inhibition, detergent-free assay; P00811; AmpC nitrocefin hydrolysis, absorbance 480 nm, no detergent; Potency, µM (doses to about 28.7 µM), for inactives: at the top dose activity change, negative = inhibition; 1.8% of 71,000 active; also: % of control where 0% means no effect
Target sequence (P00811 whole entry, looked up): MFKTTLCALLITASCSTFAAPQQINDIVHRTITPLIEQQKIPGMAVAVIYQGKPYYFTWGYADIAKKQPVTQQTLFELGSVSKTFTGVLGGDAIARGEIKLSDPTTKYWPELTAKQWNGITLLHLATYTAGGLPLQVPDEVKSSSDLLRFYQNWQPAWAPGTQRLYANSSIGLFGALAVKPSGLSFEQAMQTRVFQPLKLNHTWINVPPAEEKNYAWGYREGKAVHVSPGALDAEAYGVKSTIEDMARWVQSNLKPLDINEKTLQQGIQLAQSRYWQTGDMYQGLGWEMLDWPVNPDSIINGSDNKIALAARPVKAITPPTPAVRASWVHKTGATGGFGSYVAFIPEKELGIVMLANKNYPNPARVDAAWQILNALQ
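AmpC in 20 mM phosphate buffer pH 7.0 was preincubated 15 min at room temperature with compounds. Nitrocefin (800 uM stock) was then added and hydrolysis followed at 480 nm every 20 s for 4 min.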
Anthrax LT inh: inhibitors of anthrax lethal toxin internalization; Potency, µM (doses to about 40 µM), without a hit: at the highest dose activity change, negative = inhibition, most hits filed as inhibitors; AID 912; 0.67% of 70,000 active; Cells, anthrax lethal toxin internalization, FRET ratio (460/530); also: % is scaled to controls: 0 for no effect and ±100 for the full control effect; nearly all actives have a fitted effect of over 50% in size
Prx2 Sm inh: Schistosoma mansoni Prx2 inhibition | S. mansoni Prx2 activity coupled to TGR/GSH (TGR is thioredoxin glutathione reductase), NADPH fluorescence loss, qHTS | Potency, µM | 0.07% of 65,000 active
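qHTS, coupled TGR/Prx2 format; 15 min compound preincubation at RT; reaction started with H2O2 (2.5 mM aliquot); kinetic NADPH fluorescence decrease, ex 365/em 450 nm.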
AmpC det inh: inhibitors of E. coli AmpC beta-lactamase with detergent. P00811. purified AmpC, nitrocefin hydrolysis with detergent. Potency, µM (series often up to 28.7 µM), without a hit: top-dose activity change, negative = inhibition. 0.09% of 71,000 active. AID 584; active = well fitted curve in the direction sought with a large enough effect; inconclusive = small, poorly fitted or top-dose-only effect; also: % is scaled to controls: 0 for no effect and ±100 for the full control effect
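E. coli AmpC (5.3 nM) in 20 mM phosphate pH 7.0 with 0.01% Triton X-100, preincubated 15 min RT with compound; nitrocefin (2 uL of 800 uM stock) hydrolysis followed by 480 nm absorbance every 20 s over 4 min.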
The depositor's hits bear a star; ? = inconclusive; · = no result shown; ! = not confirmed by another sample; [ ] = another dose, or the depositor's remark. In the library only some 2.4% were active in any assay of this set; here they are far more common. Unless noted, calls follow the shape of the full dose curve. Potency is read from the fitted curve at half-maximal effect.

SMILES	AmpC nodet inh	Anthrax LT inh	Prx2 Sm inh	AmpC det inh
O=C(Cn1c(-c2ccccc2)noc1=O)Nc1ccc(N2CCCCCC2)cc1	13µM*	?	>57	-2%
O=C(COC(=O)c1ccccc1Nc1ccccc1)NCc1ccco1	-16%	13%	>57	11%
Cc1nc(NC2CCCCC2)c2nc(-c3ccccc3)n(CCN(C)C)c2n1	140%	-3%	·	10%
OC[C@H]1CCCN2CCCC[C@@H]12	3%	-3%	>57	0%
CN(C)CCNC(=O)c1ccc(CS(=O)(=O)c2c(Cl)cccc2Cl)o1	10%	-22%	>57	4%
Oc1ccc(N=Cc2ccc(O)c(O)c2)cc1	13µM*	?	·	5%
CCOC(=O)C1=C(C)N=c2s/c(=C/c3ccco3)c(=O)n2C1c1cccc(OC)c1 (configuration not stated)	7.9µM*	?	>57	6%
O=C(Nc1ccc(-c2noc(CCc3ccccc3)n2)cc1)c1cccnc1	98%	10µM*	>57	-3%
COc1ccccc1-c1nnc(SCC(=O)NCc2c(C)c(Cl)cc(C(C)C)c2O)o1	94%	10µM*	>57	0%
Cc1ccc2c(c1)c(-c1ccccc1)nc1nncn12	2.5µM*[single pt active]	?	>57	14%
Cc1nn2cc(-c3ccc(-c4ccccc4)cc3)nc2s1	13µM*	1%	>57	-3%
Cc1cccc(-n2nc3c(c2NC(=O)c2ccc(Br)o2)CSC3)c1	10µM*	?	>57	0%
COC(=O)c1ccccc1NC(=O)N1CCN(C/C=C/c2ccccc2)CC1	85%	-10%	>57	-4%
O=C(NCP(=O)(O)O)c1cccnc1	-6%[5.75 µM]	-2%[8 µM]	>57	-3%[5.75 µM]
CS/C(=N\S(=O)(=O)c1cccs1)NC(=O)CSc1nc2ccccc2s1	13µM*	?	>57	-4%
CCCSc1nnc(Cn2c(=O)sc3ccccc32)n1C	4µM*[single pt active]	-14%	>57	12%
CCOC(=O)C1CCCN(c2c(N3CCc4ccccc4C3)c(=O)c2=O)C1 (configuration not stated)	4µM*[single pt active]	18%	>57	12%
CN1C[C@H](C(=O)N[C@@]2(C)O[C@@]3(O)[C@H]4CCCN4C(=O)[C@@H](Cc4ccccc4)N3C2=O)C=C2c3cccc4[nH]cc(c34)C[C@@H]21	22%[5.75 µM]	-3%[8 µM]	>11	-4%[5.75 µM]
CCc1ccc(C2CC(=O)N3CN(c4ccccc4)CSC3=C2C#N)cc1 (configuration not stated)	20µM*[single pt active]	-13%	>57	7%
O=C1CSC2(CCN(CCCN3c4ccccc4Sc4ccc(Cl)cc43)CC2)N1	69%[5.75 µM]	7%[8 µM]	>57	-5%[5.75 µM]
CCCCN1C(=O)c2ccccc2C1C(=O)NC1CCCC1 (configuration not stated)	-1%	4%	>57	-2%
O=C(c1ccco1)N1CCC2(CC1)CCN(c1ccncc1)CC2	56%	?	>57	-4%
COc1cc(-c2nc(-c3ccc(Br)o3)no2)cc(OC)c1OC	4µM*[single pt active]	-24%	>57	15%
O=C(NCCC1=CCCCC1)C1CCN(S(=O)(=O)c2cccs2)CC1	9%	9%	>57	10%
COc1ccccc1C(=O)N(Cc1nc(-c2ccc(Cl)cc2)no1)C(C)C	92%	13µM*	>57	14%
SMILES	AmpC nodet inh	Anthrax LT inh	Prx2 Sm inh	AmpC det inh
CCC(C)NC(=O)c1cn(CC)c2ccc(S(=O)(=O)N(C)C)cc2c1=O (configuration not stated)	86%	5%	>57	8%
O=C(CC1(O)C(=O)Nc2cc(Cl)cc(Cl)c21)c1ccccc1O (configuration not stated)	13µM*	-5%	>57	10µM*
CCCCn1nnc(NC(=O)COc2cc(C)ccc2C(C)C)n1	26%	10µM*	>57	-3%
COc1cc2c(cc1OC)[C@]13CCN4CC5=CCO[C@@H]6CC(=O)N2[C@@H]1[C@H]6[C@@H]5C[C@H]43	-7%	?	>57	-2%
CC1CCCN(S(=O)(=O)c2ccc(NC(=O)Cn3nnc(-c4ccccc4F)n3)cc2)C1 (configuration not stated)	16µM*	-26%	>57	15%
COC(=O)[C@H](N)CCCN=C(N)N[N+](=O)[O-]	-14%	4%	>57	-3%
N#Cc1c(C(F)(F)F)cc(C2CC2)[nH]c1=O	4µM*[single pt active]	-11%	>57	15%
O=C(NCc1ccc(F)cc1)c1cc2n(n1)C(C(F)(F)F)CC(C1CC1)N2 (configuration not stated)	4µM*[single pt active]	-3%	>57	11%
CCCCN(CC)CCNC(=O)c1cc2c(=O)n(C)c3ccccc3c2n1C	4µM*[single pt active]	5µM*	>57	10%
Cc1cc(NC(=O)Cc2cccs2)no1	13µM*	-2%	>57	-5%
O=C(CCCCn1c(=O)[nH]c2ccccc2c1=O)NC1CCN(Cc2ccccc2)CC1	3.2µM*[single pt active]	-14%	>57	15%
O=C(CSc1nnc(-c2cc3ccccc3cc2O)n1Cc1ccco1)c1ccc(F)cc1	10µM*	?	>57	22%
O=C(NCCN1CCCC1)c1ccc(CS(=O)(=O)c2c(Cl)cccc2Cl)o1	4µM*[single pt active]	-9%	>57	13%
COc1ccc([C@H](O)c2ccccn2)cc1	2%[5.75 µM]	-7%[8 µM]	>57	-7%[5.75 µM]
COC(=O)c1ccccc1NC(=O)N1c2ccccc2CC1C (configuration not stated)	8%	16µM*	>57	-6%
Cc1cccc2ccccc12	-1%	-7%	·	8%
O=C(CN1CCCCC1)Nc1ccc(S(=O)(=O)N2CCCCCC2)cc1	1%	-4%	>57	-7%
CSc1nc(-c2ccco2)nn1C(=O)c1ccc(C)cc1	4µM*[single pt active]	?	>57	12%
CC1CCN(S(=O)(=O)c2ccc(NC(=O)Cn3nnc(-c4ccccc4)n3)cc2)CC1	-13%	?	>57	-6%
COc1ccc(NC(=O)NCCCN2CCN(c3cc(C)ccc3C)CC2)cc1	4µM*[single pt active]	?	>57	12%
Cc1ccc2c(c1)NC(=O)C(CC(=O)NCCCN1CCCCC1C)O2 (configuration not stated)	25%	-12%	>57	10%
CCOc1ccc(C2CC(c3cccc(C)c3)n3nc(N)nc3N2)cc1 (configuration not stated)	31%	7%	>57	10%
O=C(c1ccco1)N1CCN(c2ncnc3c2cnn3-c2ccccc2)CC1	-1%	·	>57	-4%
COc1ccc(-c2noc(-c3cc(Cl)ccc3Cl)n2)cc1OC	19%	-14%	>57	0%
CN=C1N[C@H](c2ccccc2)N(c2ccccc2)S1	10%	25µM*	>57	-3%
